Consider 79 compounds from PubChem BioAssay AID1706 (The Scripps Research Institute Molecular Screening Center, 2009).

Molecules are shown by their SMILES. About 400 (0.14%) of roughly 290,000 compounds were called active. No stated cut-off is given here; in the data, active means inhibition above about 12%; inactive means the rest. Many of the other results were omitted from the sample, so actives are more common in it than they were.

In the assay the target is Replicase polyprotein 1ab (Severe acute respiratory syndrome coronavirus) (UniProt P0C6X7). In words: blockers of SARS 3CLpro peptide cleavage – biochemical, quenched FRET, primary screen (AID 1706). The note with it: recombinant SARS-CoV 3CLpro, at 6 µM, stronger effect = higher value.
With `Cc1ccc(OCC(=O)Nc2ccc(C(=O)O)cc2NC(=O)COc2ccc(C)c(C)c2)cc1C`, the inhibition is 14.3% (active). The same measure for `O=C(COC(=O)c1cc(=O)[nH]c2ccccc12)Nc1nc(-c2cccc(Br)c2)cs1`: 2.23% (inactive); for `O=C(NCCCN1CCOCC1)C1CCCN(S(=O)(=O)N2CCCCC2)C1` (centres undefined): 0.26% (inactive); for `O=C(NCc1ccco1)C(c1ccncc1)N(C(=O)Cn1nnc2ccccc21)c1ccccc1` (centres undefined): 1.89% (inactive). The same measure for `CCCc1nnc(NC(=O)CCC(=O)NC2CC2)s1`: -2.59% (inactive); for `COC(=O)COc1cccc2c(=O)n(CC(=O)NCc3ccccc3)ccc12`: 12.8% (active). The same measure for `COc1cc(CCC(=O)N2CCN(c3ccccc3Cl)CC2)cc(OC)c1OC`: -0.35% (inactive). On to `COc1ccc(N(Cc2ccc(N(C)C)cc2)C(=O)c2ccc(S(C)(=O)=O)cc2)cc1`, for which the inhibition was 0.16% (inactive). The same measure for `CC12CCC(C(=O)N(NC(=O)c3ccccc3O)C1=O)C2(C)C` (centres undefined): 5.94% (inactive).

For the compound `CC(=O)c1cc(-c2ccccc2)[nH]c1N1CCCC1`, the inhibition was 57.1% (active).

In the case of `CCc1nonc1NC(=O)c1oc2ccc(Cl)cc2c1C`, the inhibition is -1.85% (inactive).

On to `COc1ccc(C(=O)NC(=S)N2CCNC(=O)C2CC(=O)OC(C)C)cc1` (centres undefined), for which the inhibition is 0.58% (inactive).

For the compound `CCC(C)N1C(=S)SC(C)(C)C1N(O)C(=O)NC1CCCCC1` (centres undefined), the inhibition is -0.75% (inactive). With `COc1ccccc1N1CCN(C(=O)c2cc(=O)c3cc(C)ccc3o2)CC1`, the inhibition was -1.99% (inactive).

Consider `Cc1noc(NS(=O)(=O)c2ccc(NC(=O)c3oc4ccc(F)cc4c3C)cc2)c1C`, for which the inhibition is 9.19% (inactive). As for `Cc1ccc2cccc(OCCCOc3ccccc3CO)c2n1`, the inhibition is -3.15% (inactive). With `COc1ccc(C(=O)NCCCN2CCOCC2)cc1Br`, the inhibition was 0.44% (inactive). As for `Cc1cccc([C@@H]2[C@@H]3C(=O)N(Cc4ccccc4)C(=O)[C@@H]3[C@]3(C)C(=O)N(c4ccc(Br)cc4)C(=O)N23)c1`, the inhibition was -2.23% (inactive).

Consider `Clc1ccc(Cc2nn3c(-c4ccncc4)nnc3s2)cc1`, for which the inhibition was 2.77% (inactive).

For `CC(C)(C)C1CCC(C(=O)NCC(c2cccs2)N2CCOCC2)CC1` (centres undefined), the inhibition was 4.8% (inactive). With `COc1ccc2cc(CCl)c(Cl)nc2c1`, the inhibition is -3.78% (inactive).

For the compound `Cc1ccc2c(c1)sc1ncc(NC(=O)c3ccccc3)c(=O)n12`, the inhibition was -0.46% (inactive). The same measure for `O=C(NC1CCC(O)CC1)c1ccccc1OCc1ccc(F)cc1` (centres undefined): 0.54% (inactive). The same measure for `CC(C)c1ccc(N(C(=O)c2ccco2)C(C(=O)NC2CCCC2)c2cccnc2)cc1` (centres undefined): 50.8% (active). The same measure for `COc1cccc(-c2noc(C3CCCN(C(=O)c4ccc(F)cc4)C3)n2)c1` (centres undefined): 2.89% (inactive).

Turning to `O=Cc1cn(Cc2ccccc2)nc1-c1cccnc1`, the inhibition is 39.5% (active). `CN(CC(=O)N1CCN(c2ccccc2)CC1)S(=O)(=O)c1cccs1`: the inhibition was 2.74% (inactive). The same measure for `CC(=O)c1cnc(Nc2nc(C)c3cc(C)ccc3n2)nc1C`: 2.54% (inactive); for `COC(=O)COc1cccc2c(=O)n(CC(=O)NCCc3ccc(OC)c(OC)c3)ccc12`: 4.26% (inactive). Take `CCOC(=O)c1ccc(-n2c(CCC(=O)O)ccc2-c2ccccc2)cc1`: the inhibition was 3.33% (inactive). For the compound `Cc1ccnc(NS(=O)(=O)c2ccc(NC(=O)c3oc4ccccc4c3C)cc2)n1`, the inhibition was -4.86% (inactive). The same measure for `CC(C)C[C@@H](CO)N1CCN(Cc2ccc(O)cc2)CCC1=O`: -3.5% (inactive); for `CC(=O)N1CCCc2cc(S(=O)(=O)N3CCCC(C(=O)N4CCN(c5cccc(Cl)c5)CC4)C3)ccc21` (centres undefined): -4.69% (inactive); for `COc1cccc(N(C(=O)CNC(=O)c2ccco2)C(C(=O)NC2CCCCC2)c2cccnc2)c1` (centres undefined): 0.2% (inactive). The same measure for `CC(=O)c1c(C)n(C(C)C)c2ccc(O)cc12`: -1.9% (inactive).

Turning to `O=C(NCCc1ccc(Cl)cc1)c1cccc(N2CCCC2=O)c1`, the inhibition was 3.05% (inactive). The same measure for `CCNS(=O)(=O)c1ccc(CCC(=O)N2CCN(c3cc(Cl)ccc3C)CC2)cc1`: 0.81% (inactive). The same measure for `Cc1ccc(CNC(=O)CCNC(=O)Cn2ccc3ccccc3c2=O)cc1`: 3.36% (inactive). The same measure for `CCOC(=O)CN(Cc1ccc(OC)c(OC)c1)S(=O)(=O)c1ccc(OC)cc1`: 4.93% (inactive). For the compound `CC(C)CCn1cnc2c1c(=O)n(CC(=O)NC(N)=O)c(=O)n2Cc1ccccc1`, the inhibition is 2.02% (inactive). Consider `O=C1CCC(=O)N(c2ccccc2)N1`, for which the inhibition was 2.8% (inactive).

Consider `N#Cc1ncc(C(F)(F)F)cc1Oc1cccnc1`, for which the inhibition was 4% (inactive).

With `O=C1CCCCN1CCCC(=O)N1CCCC(Nc2ccc(F)cc2)C1` (centres undefined), the inhibition is -2.27% (inactive). On to `CCOC(=O)C1CCCN(CCSc2ccc(C)cc2)C1` (centres undefined), for which the inhibition was -2.08% (inactive).

Take `COc1ccc(/C=C(\C#N)c2c[nH]c3ccccc23)cc1`: the inhibition was 14.6% (active). As for `O=C(/C=C/c1ccc(F)cc1)Nc1cccc(S(=O)(=O)Nc2cccc(C(F)(F)F)c2)c1`, the inhibition is 5.74% (inactive).

As for `CCOC(=O)c1cccc(NC(=O)C2CCN(c3ncnc4c3nc3n4CCCCC3)CC2)c1`, the inhibition was 6.86% (inactive). The same measure for `CCOc1ccc(OCCSc2nc3ccccc3n2CC(=O)O)cc1`: 1.7% (inactive). For the compound `CCOC(CNC(=O)C(=O)NCC(c1ccco1)N1CCN(c2ccc(OC)cc2)CC1)OCC` (centres undefined), the inhibition was -3.43% (inactive). As to `Cc1cccc(N2C(=O)N3[C@H](c4ccc(F)cc4)[C@@H]4C(=O)N(C5CCCCC5)C(=O)[C@@H]4[C@]3(Cc3ccccc3)C2=O)c1`, the inhibition was 9.1% (inactive). The same measure for `O=c1[nH]c(/C=C\c2cccc(C(F)(F)F)c2)nc(O)c1[N+](=O)[O-]`: -0.63% (inactive). In the case of `Nc1ncc(CN2CCCC(C(=O)Nc3ccc(-c4ccco4)cc3)C2)cn1` (centres undefined), the inhibition is -4.02% (inactive). As for `Fc1ccccc1/C=N/Nc1cc(N2CCCCC2)ncn1`, the inhibition is 0.22% (inactive). As for `Cc1ccc2c(c1)C1CN(C)CCC1N2S(=O)(=O)c1ccc(Oc2ccc([N+](=O)[O-])cc2)cc1` (centres undefined), the inhibition was 0.21% (inactive). On to `COC(=O)c1ccc2c(=O)n(CCN3CCOCC3)c(SCC(=O)Nc3cccc(OC)c3)nc2c1`, for which the inhibition was -4.67% (inactive). The same measure for `CN(Cc1ccccc1)C(=O)c1cccc(C(=O)N(C)Cc2ccccc2)c1`: -1.52% (inactive); for `CS(=O)(=O)N(Cc1ccccc1Cl)c1ccc(C(=O)NCc2cccnc2)cc1`: 1.33% (inactive).

For `CCc1nnc(NC(=O)[C@@H](NC(=O)c2cccc(C)c2)C(C)C)s1`, the inhibition was 4.69% (inactive). For the compound `C=C(C)COc1ccc(-c2n[nH]c(C)c2-c2ccccc2OC)c(O)c1`, the inhibition was 11.1% (inactive). The same measure for `Cc1oc2c(F)c(F)c(F)c(F)c2c1S(=O)(=O)Nc1cccc(C(F)(F)F)c1`: 17.6% (active). The same measure for `CCC(C)(C)NC(=O)CN(C(=O)CCC(=O)Nc1nccs1)c1ccc2c(c1)OCO2`: -3.34% (inactive); for `COc1ccc(CN(C)C(=O)CC(c2ccccc2)c2ccccc2)cc1`: 4.64% (inactive); for `CN(C)/N=C/c1cn(-c2ccccc2)nc1-c1cccnc1`: 9.07% (inactive).

For the compound `O=C(NCc1ccccc1)c1ccc(S(=O)(=O)Nc2cccc(C(F)(F)F)c2)cc1`, the inhibition was 17.3% (active). Consider `COc1cccc(NC(=O)CN2CCN(CC(=O)Nc3ccccc3Cl)CC2)c1`, for which the inhibition was -3.69% (inactive). For `Cc1cc(-c2ccc(S(=O)(=O)N3CCN(c4cccc(C(F)(F)F)c4)CC3)s2)on1`, the inhibition is 10.1% (inactive).

Turning to `Cc1nn(C)c(C)c1C(C)NC(=O)c1ccc(OC2CCN(Cc3ccccn3)CC2)cc1` (centres undefined), the inhibition was 3.56% (inactive). Consider `Cc1cccc2c1N(CC(=O)OC(C)C)C(=O)C2=O`, for which the inhibition is 4.13% (inactive). For the compound `Cc1cc(C)nc(NS(=O)(=O)c2ccc(N/C=C\C(=O)c3cccs3)cc2)n1`, the inhibition is 6.43% (inactive). The same measure for `O=C(NCCCN1CCCCC1)C1CC(=O)N(CCc2ccccc2)C1` (centres undefined): -1.63% (inactive); for `Cc1ccc(OCC(=O)Nc2cccc3c2CCCC3)cc1C`: -0.37% (inactive); for `CN1CCN(C(=O)c2ccc(NS(=O)(=O)c3ccccc3)cc2)CC1`: -0.96% (inactive). On to `CN(C)Cc1c(C(=O)N/N=C/c2ccccc2OCc2ccc(F)cc2)nnn1-c1nonc1N`, for which the inhibition was 0.8% (inactive). The same measure for `COc1ccc(NC(=O)C2C3C=CC(C3)C2C(=O)NCc2ccccn2)c(OC)c1` (centres undefined): 0.98% (inactive); for `Oc1ccc2ccc3cccc[n+]3c2c1`: 3.63% (inactive). The same measure for `Cc1ccc(C(CNC(=O)Nc2ccccc2)N2CCN(C)CC2)cc1` (centres undefined): -5.22% (inactive); for `CCc1ccc(-n2c(SCc3cc(=O)n4cc(Br)ccc4n3)nc3[nH]ncc3c2=O)cc1`: 0.2% (inactive).

Turning to `O=C(NC(Cc1ccccc1)C(=O)O)/C(=C\c1ccccc1)NC(=O)c1ccco1` (centres undefined), the inhibition was 1.59% (inactive).

For the compound `O=C(Cc1ccccc1F)NC1CCSc2ccccc21` (centres undefined), the inhibition is -4.7% (inactive).

What is called inhibition is the relative decrease from the control value, in per cent.
